Assay results published in PubChem BioAssay (Tox21).
Inconclusive results are not listed. The source made the active and inactive calls. Unless noted, calls come from the whole dose curve; as a rule, active = well fitted curve in the direction sought with a large enough effect in the repeat runs; inconclusive = weak or mixed curves; inactive = no such curve, though single readings can be large; an effect the other way counts as inactive or inconclusive.

Experiments:
[1] = qHTS assay to identify small molecule antagonists of the peroxisome proliferator-activated receptor delta (PPARd) signaling pathway - cell viability counter screen (AID 743213); note: % is set by controls: 0 for no effect and ±100 for the full control effect; nearly all actives have a fitted effect of over 50% in size
Summary of the method: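 PPARd-bla HEK293H cells were treated with compounds plus agonist L165041 (300 nM final) for 17 h at 37 C. Viability was then read in the same wells by CellTiter-Glo luminescence after 30 min at room temperature.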

[2] = qHTS assay to identify small molecule agonists of the farnesoid-X-receptor (FXR) signaling pathway - cell viability counter screen (AID 743218); note: % is set by controls: 0 for no effect and ±100 for the full control effect; nearly all actives have a fitted effect of over 45% in size
Summary of the method: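 Cells were seeded, left 5 h at 37 C and 5% CO2, then dosed with compound in DMSO for 16 h. After the beta-lactamase FRET read, CellTiter-Glo was added and luminescence measured 30 min later.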

[3] = qHTS assay to identify small molecule antagonists of the farnesoid-X-receptor (FXR) signaling pathway - cell viability counter screen (AID 743221; active = well fitted cell-killing curve with a large enough effect in the repeat runs, not every such curve was filed as active; note: % is set by controls: 0 for no effect and ±100 for the full control effect; nearly all actives have a fitted effect of over 50% in size)
Summary of the method: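 Cytotoxicity is taken from ATP luminescence (CellTiter-Glo, 30 min, room temperature) in FXR-bla HEK 293T cells previously incubated 16 h at 37 C with compound and chenodeoxycholic acid at 50 uM final.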

[4] = qHTS assay to identify small molecule antagonists of the vitamin D receptor (VDR) signaling pathway - cell viability counter screen (AID 743225); note: % is set by controls: 0 for no effect and ±100 for the full control effect; nearly all actives have a fitted effect of over 50% in size
Summary of the method: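 Same-well multiplex: following 16 h treatment of HEK 293T cells carrying a UAS-driven beta-lactamase reporter with compound and agonist (3 nM final), and a 2 h FRET substrate step, CellTiter-Glo was added and luminescence read after 30 min.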

[5] = qHTS assay to identify small molecule agonists of the NFkB signaling pathway - cell viability counter screen (AID 1159515; calls by dose curve; note: series mostly up to about 61 µM; % is set by controls: 0 for no effect and ±100 for the full control effect; nearly all actives have a fitted effect of over 55% in size)
Summary of the method: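 Cells are seeded (2,000 NFkB-bla ME-180 per well), rested overnight, and dosed with DMSO-dissolved compounds for 5 hr at 37 C. Viability is then read by CellTiter-Glo luminescence after 30 min at room temperature.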

[6] = qHTS assay to identify small molecule agonists of the endoplasmic reticulum stress response signaling pathway (AID 1159516; active = well fitted activation curve with a large enough effect in the signal ratio in the repeat runs, not every such curve was filed as active; the % refers to the signal ratio; note: % is set by controls: 0 for no effect and ±100 for the full control effect)
Summary of the method: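 Cells are seeded at 1,500 per well and incubated overnight. Compounds in DMSO are added for 5 hr at 37 C, then beta-lactamase FRET substrate for 2 hr at room temperature, and fluorescence at 460 and 530 nm is measured.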

[7] = qHTS assay to identify small molecule agonists of the endoplasmic reticulum stress response signaling pathway - cell viability counter screen (AID 1159517; calls by dose curve;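 note: HeLa cells carrying an ER stress response element beta-lactamase reporter; series mostly up to about 61 µM; % is set by controls: 0 for no effect and ±100 for the full control effect; nearly all actives have a fitted effect of over 50% in size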)
Summary of the method: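 ESRE-bla HeLa cells (1,500/well) were plated overnight at 37 C and exposed to compounds for 5 hr. After the 2 hr beta-lactamase substrate read, CellTiter-Glo went into the same wells, and luminescence was read after 30 min at room temperature.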

[8] = qHTS assay to identify small molecule antagonists of the retinoid-related orphan receptor gamma (ROR-gamma) signaling pathway - cell viability counter screen (AID 1159520)
Summary of the method: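 Cytotoxicity was read from cellular ATP (CellTiter-Glo luminescence) after 16 hr at 37 C with 1 uM doxycycline induction. The inducer was added 2 hr after compound transfer to Tet-on ROR gamma CHO cells.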

[9] = molecular target: Nuclear receptor ROR-gamma (Homo sapiens) (UniProt P51449); assay: qHTS assay to identify small molecule antagonists of the retinoid-related orphan receptor gamma (ROR-gamma) signaling pathway (AID 1159521)
Summary of the method: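 Inducible-expression reporter assay: doxycycline (1 uM final) switched on RORγ in CHO cells bearing a ROR response element-luciferase construct, with test compounds present from 2 h beforehand. Decreased luminescence after 16 h defined antagonist activity.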

[10] = qHTS assay to identify small molecule agonists of the AP-1 signaling pathway - cell viability counter screen (AID 1159525; calls by dose curve; note: nearly all actives have a fitted effect of over 55% in size)
Summary of the method: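 Intracellular ATP by Cell Titer Glo luminescence (30 min, RT) in the same ME-180 AP-1-bla wells after the 5 h compound exposure at 37 °C. Normalised to tetra n-octyl ammonium bromide and DMSO controls.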

[11] = qHTS assay to identify small molecule agonists of the AP-1 signaling pathway (AID 1159526; calls by dose curve; note: % is set by controls: 0 for no effect and ±100 for the full control effect)
[12] = molecular target: Retinoic acid receptor RXR-alpha (Homo sapiens) (UniProt P19793); assay: qHTS assay to identify small molecule agonists of the RXR signaling pathway (AID 1159527; calls by dose curve; note: % is set by controls: 0 for no effect and ±100 for the full control effect; nearly all actives have a fitted effect of over 35% in size)
Sequence of Retinoic acid receptor RXR-alpha (Homo sapiens) (P19793 whole entry, looked up): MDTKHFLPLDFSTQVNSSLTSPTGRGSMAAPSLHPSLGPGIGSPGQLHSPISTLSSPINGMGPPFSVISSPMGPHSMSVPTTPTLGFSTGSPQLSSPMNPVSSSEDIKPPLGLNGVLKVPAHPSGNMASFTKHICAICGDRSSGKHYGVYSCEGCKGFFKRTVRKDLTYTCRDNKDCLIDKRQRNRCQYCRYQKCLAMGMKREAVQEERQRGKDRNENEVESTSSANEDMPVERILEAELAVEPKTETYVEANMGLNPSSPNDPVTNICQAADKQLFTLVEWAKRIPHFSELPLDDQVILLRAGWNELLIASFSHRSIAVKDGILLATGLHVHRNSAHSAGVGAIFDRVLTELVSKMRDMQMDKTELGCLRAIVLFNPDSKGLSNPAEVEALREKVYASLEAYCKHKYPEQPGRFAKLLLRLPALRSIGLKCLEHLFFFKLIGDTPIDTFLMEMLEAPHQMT
Summary of the method: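 Compounds in DMSO were added to RXR-alpha-UAS-bla HEK 293T cells kept in 2% charcoal-stripped serum, and incubated 16 hr at 37 C with 5% CO2. Reporter signal came from a 2 hr B/G FRET substrate step.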

[13] = qHTS assay to identify small molecule agonists of the RXR signaling pathway - cell viability counter screen (AID 1159529)
Summary of the method: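 Counter screen: CellTiter-Glo luminescence. Cells: RXR-alpha-UAS-bla HEK 293T. Medium: 2% charcoal-stripped FBS. Treatment: 16 h, 37 C. Reagent incubation: 30 min, RT.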

[14] = molecular target: Peroxisome proliferator-activated receptor delta (Homo sapiens) (UniProt Q03181); assay: qHTS assay to identify small molecule antagonists of the peroxisome proliferator-activated receptor delta (PPARd) signaling pathway (AID 743215; active = well fitted inhibition curve with a large enough effect in the signal ratio in the repeat runs, not every such curve was filed as active; the % refers to the signal ratio;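 note: cells stimulated with agonist L165041 at 300 nM final during compound exposure; series mostly up to about 62 µM; % is set by controls: 0 for no effect and ±100 for the full control effect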)
Sequence of Peroxisome proliferator-activated receptor delta (Homo sapiens) (Q03181 whole entry, looked up): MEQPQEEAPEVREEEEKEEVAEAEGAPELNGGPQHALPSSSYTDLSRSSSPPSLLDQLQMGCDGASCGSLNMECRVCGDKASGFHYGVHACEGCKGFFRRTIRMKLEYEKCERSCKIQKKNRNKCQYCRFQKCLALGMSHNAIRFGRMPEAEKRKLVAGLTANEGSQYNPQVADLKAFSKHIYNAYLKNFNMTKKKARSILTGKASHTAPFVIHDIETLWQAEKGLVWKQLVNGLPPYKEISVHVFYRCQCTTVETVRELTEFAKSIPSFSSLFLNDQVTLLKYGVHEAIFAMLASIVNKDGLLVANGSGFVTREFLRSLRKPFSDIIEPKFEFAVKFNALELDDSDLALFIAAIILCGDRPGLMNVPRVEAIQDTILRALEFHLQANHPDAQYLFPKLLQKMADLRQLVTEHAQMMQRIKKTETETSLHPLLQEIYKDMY
Summary of the method: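 Cells: HEK293H with a UAS-driven beta-lactamase reporter responsive to PPARd. Compounds were co-added with L165041 (300 nM, final) and incubated 17 h at 37 C before a 2 h room-temperature FRET substrate step and fluorescence reading.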

[15] = molecular target: Bile acid receptor (Homo sapiens) (UniProt Q96RI1); assay: qHTS assay to identify small molecule antagonists of the farnesoid-X-receptor (FXR) signaling pathway (AID 743217; active = well fitted inhibition curve with a large enough effect in the signal ratio in the repeat runs, not every such curve was filed as active; the % refers to the signal ratio; note: % is set by controls: 0 for no effect and ±100 for the full control effect)
Sequence of Bile acid receptor (Homo sapiens) (Q96RI1 whole entry, looked up): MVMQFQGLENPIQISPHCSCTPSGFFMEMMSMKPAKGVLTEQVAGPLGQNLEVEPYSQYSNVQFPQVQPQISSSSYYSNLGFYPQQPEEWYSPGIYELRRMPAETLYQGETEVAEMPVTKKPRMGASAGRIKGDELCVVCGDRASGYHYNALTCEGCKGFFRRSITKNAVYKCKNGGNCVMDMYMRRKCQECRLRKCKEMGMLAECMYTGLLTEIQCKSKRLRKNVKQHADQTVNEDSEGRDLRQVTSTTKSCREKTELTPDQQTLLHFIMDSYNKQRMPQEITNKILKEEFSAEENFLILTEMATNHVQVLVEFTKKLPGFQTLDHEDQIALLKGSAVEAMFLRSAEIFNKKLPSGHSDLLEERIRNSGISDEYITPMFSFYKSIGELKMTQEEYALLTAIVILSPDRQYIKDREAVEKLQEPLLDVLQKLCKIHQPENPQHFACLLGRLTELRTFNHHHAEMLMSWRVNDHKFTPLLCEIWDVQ
Summary of the method: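 Cells carrying a UAS-driven beta-lactamase reporter (GeneBLAzer FXR-UAS-bla HEK 293T) were plated and rested 5 h at 37 °C. Compounds in DMSO were added alongside chenodeoxycholic acid agonist at 50 uM final and left 16 h at 37 °C before FRET substrate readout.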

[16] = molecular target: Bile acid receptor (Homo sapiens) (UniProt Q96RI1); assay: qHTS assay to identify small molecule agonists of the farnesoid-X-receptor (FXR) signaling pathway (AID 743220; active = well fitted activation curve with a large enough effect in the signal ratio in the repeat runs, not every such curve was filed as active; the % refers to the signal ratio; note: % is set by controls: 0 for no effect and ±100 for the full control effect)
Summary of the method: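 FXR-UAS-bla HEK 293T cells carrying a UAS-driven beta-lactamase reporter were plated for 5 h at 37C/5% CO2, then exposed to DMSO-dissolved Tox21 10K compounds for 16 h at 37C. A LiveBLAzer B/G FRET substrate was loaded for 2 h at room temperature before fluorescence reading.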

[17] = molecular target: Vitamin D3 receptor (Homo sapiens) (UniProt P11473); assay: qHTS assay to identify small molecule agonists of the vitamin D receptor (VDR) signaling pathway (AID 743222; calls by dose curve; note: % is set by controls: 0 for no effect and ±100 for the full control effect)
Sequence of Vitamin D3 receptor (Homo sapiens) (P11473 whole entry, looked up): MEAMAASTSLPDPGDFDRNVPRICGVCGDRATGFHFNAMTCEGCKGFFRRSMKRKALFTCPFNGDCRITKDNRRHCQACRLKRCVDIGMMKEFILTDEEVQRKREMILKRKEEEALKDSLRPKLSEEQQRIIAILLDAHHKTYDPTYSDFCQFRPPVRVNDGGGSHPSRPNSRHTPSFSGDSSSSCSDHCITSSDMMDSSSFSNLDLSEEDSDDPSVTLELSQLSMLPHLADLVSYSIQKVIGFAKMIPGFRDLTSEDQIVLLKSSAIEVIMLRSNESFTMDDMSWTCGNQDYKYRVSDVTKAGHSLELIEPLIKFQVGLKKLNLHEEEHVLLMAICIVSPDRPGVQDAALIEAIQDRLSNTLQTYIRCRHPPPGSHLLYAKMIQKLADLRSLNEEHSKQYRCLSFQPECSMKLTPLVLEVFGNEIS
Summary of the method: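 Cells carrying a VDR-driven beta-lactamase reporter are seeded at 2,000 per well and rested 4 h. Compounds in DMSO are added for 16 h at 37C, and FRET substrate fluorescence is measured after 2 h at room temperature.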

[18] = molecular target: Vitamin D3 receptor (Homo sapiens) (UniProt P11473); assay: qHTS assay to identify small molecule antagonists of the vitamin D receptor (VDR) signaling pathway (AID 743223; active = well fitted inhibition curve with a large enough effect in the signal ratio in the repeat runs, not every such curve was filed as active; the % refers to the signal ratio; note: % is set by controls: 0 for no effect and ±100 for the full control effect)
Summary of the method: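 Quantitative HTS in VDR-bla reporter cells stimulated with 1alpha,25-dihydroxyvitamin D3, 3 nM final. Compound exposure 16 h, 37C, 5% CO2. Read-out: beta-lactamase FRET substrate fluorescence, 2 h RT.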

[19] = qHTS assay to identify small molecule agonists of the vitamin D receptor (VDR) signaling pathway - cell viability counter screen (AID 743224)
Summary of the method: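 Cells: VDR-bla, 2,000/well, settled 4 h. Treatment: compounds in DMSO, 16 h, 37C/5% CO2. Readout: CellTiter-Glo luminescence after 30 min RT.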

CCC(C(=O)NC(=O)NC(C)=O)c1ccccc1 (stereo not given)
inactive: outcome [1] | outcome [2] | outcome [3] | outcome [4] | outcome [5] | outcome [6] | outcome [7] | outcome [8] | Potency [9] | outcome [10] | outcome [11] | Potency [12] | Potency [13]

CCCCCCCCCCOc1cc2c(=O)c(C(=O)OCC)c[nH]c2cc1OCC
inactive: ratio activity, negative = inhibition [14] 0.26% [at 6.26 µM] | viability change, negative = cytotoxic [2] 4.21% [at 5.95 µM] | activity change, negative = cytotoxicity [3] 5.04% [at 5.95 µM] | viability change, negative = cytotoxic [4] -0.675% [at 6.95 µM] | activity, negative = cytotoxic [5] 6.37% [at 6.95 µM] | activation [6] 2.24% [at 6.95 µM] | activity change, negative = cytotoxicity [7] -7.49% [at 6.95 µM] | activity, negative = cytotoxicity [8] 2.58% [at 8.39 µM] | activity change, negative = inhibition [9] 36.6% [at 8.39 µM] | viability change, negative = cytotoxic [10] 15.6% [at 6.97 µM] | activation [11] 9.42% [at 6.97 µM] | activation [12] -0.304% [at 6.98 µM] | activity change, negative = cytotoxicity [13] -0.18% [at 6.97 µM]

CCN[C@H]1C[C@H](C)S(=O)(=O)c2sc(S(N)(=O)=O)cc21
inactive: outcome [1] | outcome [15] | outcome [2] | outcome [16] | outcome [3] | outcome [17] | outcome [18] | outcome [19] | outcome [4] | outcome [5] | outcome [6] | outcome [7] | outcome [8] | Potency [9] | outcome [10] | outcome [11] | Potency [12] | Potency [13]

C=CCOCC(O)CO (stereo not given)
inactive: outcome [1] | outcome [15] | outcome [2] | outcome [3] | outcome [17] | outcome [19] | outcome [4] | outcome [5] | outcome [6] | outcome [7] | outcome [8] | Potency [9] | outcome [10] | outcome [11] | Potency [12] | Potency [13]
